Reference: PubChem BioAssay AID1159580 (chemical genetic matrix, 2015)
Where “and” joins values, the source holds several entries; their conditions need not be identical. Equal entries are not always repeated. Out of some 5,500 compounds screened, about 2,000 (36%) were called active. About 18% were inconclusive and are not listed. Cut-off read from the data, not from the text of the source: active = normalized growth mostly below about 0.91 (no sharp cut-off); inconclusive = no clear call, values can overlap the other calls; inactive = mostly above about 0.92. Some of the results follow.

Assay: chemical genetic growth profiling, strain panel (AID 1159580);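 note: tested at 20 µM; growth read once vehicle control cultures reached saturation at 30 °C; 1 = growth at the plate median or of vehicle wells; lower values mean less growth of the strain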
Conditions: S. cerevisiae deletion strains, growth OD

Measured: normalized growth

O=C1NCC2(CCN(CCc3ccccc3)CC2)O1
inactive: locus YAL013W, strain DEP1, active compounds read low 1.02 | locus YAL021C, strain ccr4, active compounds read low 0.973 | locus YAL026C, strain drs2, active compounds read low 0.99 | locus YAL030W, strain snc1, active compounds read low 1 | locus YAL040C, strain CLN3, active compounds read low 1 | locus YBL061C, strain skt5, active compounds read low 0.983 | locus YBR009C, strain hhf1, active compounds read low 0.992 | locus YBR021W, strain FUR4, active compounds read low 1.01 | locus YBR023C, strain chs3, active compounds read low 0.993 | locus YBR171W, strain sec66, active compounds read low 0.99 | locus YBR229C, strain ROT2, active compounds read low 1.01 | locus YBR231C, strain swc5, active compounds read low 0.985 | locus YBR279W, strain paf1, active compounds read low 1.01 | locus YCL011C, strain gbp2, active compounds read low 1.01 | locus YCL016C, strain dcc1, active compounds read low 1.02 | locus YCL029C, strain bik1, active compounds read low 1 | locus YCL061C, strain MRC1 (second series), active compounds read low 1.01 | locus YCL069W, strain vba3, active compounds read low 0.982 | locus YCR088W, strain abp1, active compounds read low 1.01 | locus YDL005C, strain med2, active compounds read low 0.987 | locus YDL035C, strain GPR1, active compounds read low 1.01 | locus YDL040C, strain nat1, active compounds read low 0.996 | locus YDL074C, strain BRE1, active compounds read low 1.02 | locus YDL101C, strain DUN1, active compounds read low 1.02 | locus YDL134C, strain PPH21, active compounds read low 1 | locus YDL185W, strain tfp1, active compounds read low 1.01 | locus YDL192W, strain arf1, active compounds read low 1.01 | locus YDR001C, strain nth1, active compounds read low 0.99 | locus YDR069C, strain doa4, active compounds read low 0.983 | locus YDR101C, strain arx1, active compounds read low 0.994 | locus YDR137W, strain rgp1, active compounds read low 0.989 | locus YDR150W, strain NUM1, active compounds read low 1 | locus YDR159W, strain sac3, active compounds read low 0.989 | locus YDR162C, strain NBP2, active compounds read low 1.01 | locus YDR195W, strain ref2 0.973 | locus YDR297W, strain sur2, active compounds read low 1 | locus YDR318W, strain mcm21, active compounds read low 1.01 | locus YDR334W, strain swr1, active compounds read low 0.983 | locus YDR335W, strain msn5, active compounds read low 0.971 | locus YDR363W, strain ESC2, active compounds read low 1 | locus YDR388W, active compounds read low 1 | locus YDR392W, strain spt3, active compounds read low 1.02 | locus YDR502C, strain sam2, active compounds read low 0.995 | locus YEL003W, strain gim4, active compounds read low 0.99 | locus YEL037C, strain rad23, active compounds read low 0.982 | locus YEL061C, strain CIN8 (second series), active compounds read low 0.978 | locus YEL061C, strain CIN8, active compounds read low 1 | locus YER002W, strain NOP16, active compounds read low 1.01 | locus YER015W, strain faa2, active compounds read low 1 | locus YER016W, strain bim1, active compounds read low 1.01 | locus YER110C, active compounds read low 1 | locus YER111C, strain swi4, active compounds read low 0.992 | locus YER155C, strain BEM2 (second series), active compounds read low 0.996 | locus YER155C, strain BEM2, active compounds read low 1 | locus YER167W, strain BCK2, active compounds read low 1 | locus YFR010W, strain ubp6, active compounds read low 0.965 | locus YGL078C, strain dbp3, active compounds read low 0.994 | locus YGL086W, strain mad1, active compounds read low 0.993 | locus YGL167C, strain pmr1, active compounds read low 0.982 | locus YGL173C, strain kem1, active compounds read low 0.979 | locus YGL227W, strain vid30, active compounds read low 1 | locus YGL240W, strain doc1, active compounds read low 0.969 | locus YGL248W, strain PDE1, active compounds read low 1.01 | locus YGL253W, strain hxk2, active compounds read low 0.982 | locus YGR078C, strain PAC10, active compounds read low 1.01 and 1.02 | locus YGR135W, strain pre9, active compounds read low 0.999 | locus YGR229C, strain SMI1, active compounds read low 1 | locus YGR252W, strain gcn5, active compounds read low 0.944 | locus YHR013C, strain ard1, active compounds read low 0.974 | locus YHR027C, strain rpn1, active compounds read low 1 | locus YHR030C, strain SLT2, active compounds read low 1.01 and 0.988 | locus YHR079C, strain IRE1 (second series), active compounds read low 1.01 | locus YHR079C, strain IRE1, active compounds read low 0.979 | locus YHR094C, strain hxt1, active compounds read low 1 | locus YHR129C, strain ARP1, active compounds read low 1.02 | locus YHR142W, strain chs7, active compounds read low 0.966 | locus YHR200W, strain rpn10, active compounds read low 0.994 | locus YIL066C, strain RNR3, active compounds read low 1.01 | locus YIL073C, strain SPO22, active compounds read low 1.01 | locus YIL125W, strain kgd1, active compounds read low 0.998 | locus YIR030C, strain dcg1, active compounds read low 0.994 | locus YJL092W, strain hpr5, active compounds read low 0.997 | locus YJL095W, strain BCK1 (second series), active compounds read low 0.993 | locus YJL095W, strain BCK1, active compounds read low 1.04 and 0.982 | locus YJL115W, strain asf1, active compounds read low 0.976 | locus YJL129C, strain trk1, active compounds read low 0.967 | locus YJL134W, strain LCB3, active compounds read low 1.01 | locus YJL154C, strain vps35, active compounds read low 1 | locus YJL164C, strain tpk1, active compounds read low 1.01 | locus YJL166W, strain qcr8, active compounds read low 0.997 | locus YJL168C, strain set2, active compounds read low 1.01 | locus YJL187C, strain SWE1 (second series), active compounds read low 1.02 | locus YJR043C, strain POL32, active compounds read low 1.02 | locus YJR066W, strain TOR1, active compounds read low 0.913 | locus YJR075W, strain HOC1, active compounds read low 1 and 0.995
